# Experiments:
# Assay in all cases: PBM binding z-score (relative to random genomic background probes); higher = stronger binding; sequences stand for … in GC…GCGATTGACAGCGTAGAATGAAGG
# [1] = test system: RARb homodimer (NR concentration 270 nM)
# Procedure, shortened: (§1)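 The probes on custom Agilent 4×180K protein-binding microarrays were double-stranded, with 34-nt variable regions bearing direct-repeat seeds, single-nucleotide variants, half-site ablations and random human genomic background sequences. Incubation lasted 1 h with ligand-free nuclear receptor dimers in PBS pH 7.4, 2% milk, 0.02% Triton X-100, 1 mM DTT, 0.2 mg/mL BSA and 0.4 mg/ml salmon testes DNA. Antibodies against each partner (one per run) detected bound dimers, and fluorescence scans were regression-normalized. Binding z-scores take the random background probes as reference.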
# [2] = test system: RARg:RXRa (NR concentration 270 nM, RXRa partner concentration 90 nM)
# Procedure, shortened: as §1
# [3] = test system: RARg homodimer (NR concentration 270 nM)
# Procedure, shortened: as §1
# [4] = test system: RXRa DBDmut IVT, anti-RXR (DBD mutation: RXRa K156A/R161A, NR concentration 90 nM)
# Procedure, shortened: as §1
# [5] = test system: RXRa homodimer (NR concentration 180 nM)
# Procedure, shortened: as §1
# [6] = test system: THRa:RXRa (NR concentration 90 nM, RXRa partner concentration 90 nM)
# Procedure, shortened: as §1
# [7] = test system: THRa homodimer (NR concentration 90 nM)
# Procedure, shortened: as §1
# [8] = test system: VDR:RXRa (NR concentration 270 nM, RXRa partner concentration 90 nM)
# Procedure, shortened: as §1
# [9] = test system: VDR homodimer (NR concentration 270 nM)
# Procedure, shortened: as §1
Sequence,PBM binding z-score [1],PBM binding z-score [2],PBM binding z-score [3],PBM binding z-score [4],PBM binding z-score [5],PBM binding z-score [6],PBM binding z-score [7],PBM binding z-score [8],PBM binding z-score [9]
CCCGCTAGGTCAATGGTCAGCTAAAGCAGCTCGC,3.03,3.62,4.76,1.28,2.37,2.27,0.886,1.02,-0.00101
CATAAAGGGTCAGCTAGGCCAGAGTAGGGACGGC,4.09,5.41,6.23,1.52,4.42,2.65,0.204,4.05,0.783
CATAGTTGGTCAGGAGGTCACACACCGGATATGA,4.18,5.09,4.47,0.639,4.6,3.46,2.32,3.94,3.09
GCTAGCAGGCCATTTAGGTCACTCAATGACGGGC,2.27,1.47,1.75,0.101,1,2.79,1.71,0.996,0.244
ATCTCTAGGTAAGCAAGTTCAGTGAATGCCGAAC,1.09,0.455,0.778,0.62,0.3,0.771,0.165,3.03,2.32
CATACAGGGTCAGCTAGGCCAGATTAGGGACGGC,3.37,4.39,4.22,1.47,4.12,3.18,1.09,3.94,0.951
ATCGAAAGGTCGTGAGATGAGTATACAGAAAGGC,2.35,4.27,3.47,0.915,5.21,2.19,-0.531,3.09,0.66
ATCTCTAGGTAAAAGTGCAGTGAATCCCGAGGAT,0.183,0.363,0.23,-0.0923,0.454,0.235,-0.373,0.00627,0.138
CCTCGGAAGACAGAAGGTCAGAGCTGTCCGCTTT,3.01,2.34,2.32,0.101,1.83,1.56,-0.133,1.01,0.00286
TCGAGTAGGGTAGGGGCATTCAGAATGGCGTCGA,0.89,-0.0257,-0.315,0.328,0.411,0.763,0.794,0.426,0.663
GCTAGTTGGTCAGTAAAAGGCCACACACCGGTCG,1.83,0.944,0.676,-0.169,0.227,0.0278,-0.175,-0.219,-0.584
CAGCCTAGGTCAGGGCCAGAATAGGAGGAACGTT,2.24,2.81,3.54,-0.145,1.6,1.84,0.0772,0.0945,-0.324
ACTTACGGGTCAACGAGGTTATAGCCCGCGTATA,3.68,5.54,4.99,2.37,6.11,3.97,1.14,7.59,3.48
GCTGCTAGGACAACTGATGGTCAGCTAAAGCTCG,0.137,-0.166,0.37,-0.0279,-0.722,0.434,-0.447,-0.904,-1.49
CCGACTAGGGCAAAGGTTACCATACTCAGTACGA,2.48,3.78,2.11,0.743,4.2,2.14,-0.117,1.61,0.229
ATCTCTAGGTAGAAGTTCAGTGAATCCCGAGGAT,1.2,0.74,0.979,0.251,0.602,0.355,-0.305,0.473,1.28
ATCAAAAGGTCGTGAGGTGAGTATACAGAAAGGC,3.41,4.87,4.4,1.25,5.51,3.49,1.89,,1.49
GCTGCTAGGTCAACTGGTGGTCAGCTAAAGCTCG,3.61,5.52,5.36,1.53,2.88,3.02,0.794,1.64,0.0223

Sequence,PBM binding z-score [1],PBM binding z-score [2],PBM binding z-score [3],PBM binding z-score [4],PBM binding z-score [5],PBM binding z-score [6],PBM binding z-score [7],PBM binding z-score [8],PBM binding z-score [9]
TCTGCTAGGTCAACGATGGTCTGCTAATCTGCTA,2.72,3.69,4.4,0.993,2.25,2.6,0.712,0.981,-0.658
ACTTACGGGTCAACGTGGTTATAGCACGCGTATA,3.03,5.25,5.16,2.08,6.28,2.64,0.124,4.96,1.18
AGAATGCGGTTAAGATCAGGGAAACAGAATACAT,-0.126,0.0483,0.299,-0.536,-0.0604,0.164,-0.363,-0.269,-0.162
CCTACTGGTCCAAAAAGGTCATTGATGCCGATAA,4.58,4.42,4.17,1.56,4.74,3.35,1.18,,3.81
CCTGCTAGGTCAATTGTCAGCTAAAGCAGCTCGC,2.38,3.24,3.98,1.77,1.41,2.02,0.418,0.479,-0.128
AGTCAAAATTCAGGACGAGGTAACGTAAAGCACG,-0.0538,0.203,0.422,-0.303,0.601,1.99,1.64,-0.107,0.0292
CCTGCTAGGACATGGTCAGCTAATCTACAGTATG,-0.2,-0.204,0.478,0.385,-0.656,0.568,-0.28,-0.684,-0.547
CCTACTGGGCCACAGGTCATTGATTCCAATGCTC,2.48,2.14,1.94,0.14,2.23,1.54,0.651,,1.13
TCGAGTAGGTTAGTCGGGGCATTCTGCCAACATA,0.157,-0.242,-0.393,0.374,-0.128,0.983,-0.375,2.15,0.287
CTCGAAAGGGCGGTTGAGGTGAGTATACGGATAA,0.872,0.317,0.636,0.039,-0.0679,4.21,1.28,-0.045,0.0137
TAGACTAGGTCATGGGCCAGTATACCACGCGAAC,2.68,3.79,4.47,-0.0129,2.96,2.73,0.989,1.76,0.435
CAAGCTAGGTCAAGGTCAAAGTCGGTTTGTGCCA,4.92,6.04,6.71,2.89,5.73,4.39,3.51,5.24,4.44
GCGACTGGGGCAGAGCAGGTTACCATAAGGTTGG,0.826,0.0864,0.288,-0.613,0.225,1.64,-0.115,-0.508,-0.654
TCTTGTAGATCCACAGGAGGTTAAGAAAGATCGA,0.545,0.509,0.319,0.48,0.994,0.962,0.0268,0.74,-0.139
ACAGACAGGTGATGAAGGTAATTCAGGCTATCAT,-0.0158,0.139,0.241,-0.19,0.13,0.514,0.165,0.0212,-0.369
CTACCAAGGTGAACAAGGTCGTAGATTACTATTC,1.98,2,1.6,0.741,2.24,3.24,1.88,5.56,1.72
CGAACTAGGTCAAGCACAGTGAATCTCCGCACGC,2.96,4.27,4.61,1.82,2.84,2.72,1.27,,0.357
AGTCAAAGTTCAGGACGAGGGAACGTAAAGCACG,2.88,4.2,4.74,3.07,2.87,2.44,0.19,,1.74

# From the supplement of paper PMC6555819
